TRPM1 prom inh: reduces MITF-dependent TRPM1 promoter luciferase signal; SK-MEL-5 TRPM1 promoter luciferase, 24 h; inhibition, % at 12.5 µM; 0.83% of 330,000 active;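 active means mean inhibition across replicates of 60% or more, whatever share of single replicates reaches that level; inconclusive means some that reach 60%, reason not given; inactive means mean inhibition across replicates below 60%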
EWS-Fli inh: inhibitors of EWS/Fli oncoprotein transcriptional activity; A673 NR0B1-luciferase reporter, viability-normalised; inhibition, % at 12.6 µM; 0.67% of 350,000 active; AID 651661;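 active means mean inhibition of at least 50% after viability correction, with every replicate also passing that limit; inconclusive means mean reaches 50% but only one of two replicates passes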;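 further: firefly luciferase signal divided by Alamar Blue viability fluorescence both relative to DMSO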
PAX8 inh HTS: inhibitors of PAX8 transcriptional activity in RMG-I cells | AID 652154 | 1.2% of 360,000 active | RMG-I TPO-luciferase reporter, SteadyGlo, 24 h | inhibition, % at 12.6 µM;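 active means mean replicate inhibition at least 60% with every replicate also reaching 60%; inconclusive means only one of the two criteria is met; inactive means mean below 60% and not all replicates reaching 60%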;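 further: luciferase light reporting Pax8 driven TPO promoter activity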
Shn3 3UTR inh: inhibitors of Schnurri-3 3'UTR reporter in osteoblasts; Clone20 osteoblast Shn3 3'UTR firefly luciferase, 24 h; inhibition, % at 12.5 µM; 0.52% of 360,000 active; AID 588674;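 active means mean inhibition of at least 75% with every replicate also reaching 75%; inconclusive means mean inhibition at least 75% but some replicate below; inactive means mean inhibition below 75%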
EBV LMP1 NFkB: inhibitors of Epstein-Barr LMP1-induced NF-kappaB reporter | 0.69% of 350,000 active | inhibition, % at 12.5 µM | AID 504558 | LMP1-induced NF-kappaB luciferase reporter cells, luminescence; in the data active means inhibition above about 41%; inconclusive means no clear call, values can overlap the other calls
LGR2 antag: inhibitors of bursicon-induced Drosophila LGR2 receptor cAMP signaling | HEK293 LGR2, CRE-luciferase, bursicon-stimulated, 4 h | 0.35% of 380,000 active | inhibition, % at 9.99 µM;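 active means drop in luminescence signal, shown as inhibition above about 50% in the replicate tests, limit read from the data, passing the limit was not always enough; inconclusive means probably only some replicates passing the limit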;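 further: agonist challenge used bursicon conditioned medium at about half maximal strength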
A number is an active result; . = inactive; ? = inconclusive; / = not tested or not shown; ! = not confirmed by another sample. A selection: hits, their analogues and other compounds. The true share with any hit is near 2.2%.

SMILES	TRPM1 prom inh	EWS-Fli inh	PAX8 inh HTS	Shn3 3UTR inh	EBV LMP1 NFkB	LGR2 antag
CNC[C@H](CC1CCCCC1)NC[C@H](CO)NCC1(c2ccccc2)CC1	66	.	.	.	.	.
Cc1[nH]n(-c2ccc(Br)cc2)c(=O)c1/C=N/NC(=O)c1ccccc1	.	.	.	.	47	.
Cc1cccc(NC(=O)c2ccc([N+](=O)[O-])o2)c1C	.	.	?	.	.	.
C[C@H](CO)N1C[C@H](C)[C@H](CN(C)Cc2ccc(C(F)(F)F)cc2)OCc2ccccc2-c2ccccc2C1=O	/	.	.	/	/	.
COc1ccc(CN(C)C[C@@H]2Oc3c(NC(=O)C4CCCCC4)cccc3C(=O)N([C@H](C)CO)C[C@H]2C)cc1	/	.	64	/	/	.
COc1ccc(C(=O)c2cc([N+](=O)[O-])ccc2N2CCOCC2)cc1	.	.	105	.	.	.
O=C(O)COc1ccccc1/C=C1\C(=O)Nc2ccc(Br)cc21	.	.	.	.	.	.
COc1cccc(NC(=O)N(C)C[C@H]2Oc3cc(C#Cc4ccccc4)ccc3S(=O)(=O)N([C@@H](C)CO)C[C@H]2C)c1	/	.	.	/	/	.
Cc1[nH]nc(-c2cccnc2)c1N=NN(C)C	72	55	71	.	.	.
Oc1c(C(Nc2cccc(C(F)(F)F)c2)c2ccncc2)ccc2cccnc12 (stereo unspecified)	65	.	.	97	53	.
COc1ccc(S(=O)(=O)Nc2ccc3c(c2)C(=O)N([C@H](C)CO)C[C@@H](C)[C@@H](CN(C)Cc2ccc(C(F)(F)F)cc2)OCCCC[C@@H](C)O3)cc1	/	.	110	/	/	.
C[C@@H]1CN([C@@H](C)CO)C(=O)c2cc(C#CCN(C)C)cnc2O[C@H]1CN(C)Cc1ccc(-c2ccccc2)cc1	/	73!	/	/	/	.
CC(C)CC#Cc1ccc2c(c1)O[C@@H](CN(C)Cc1cccnc1)[C@@H](C)CN([C@@H](C)CO)S2(=O)=O	/	.	/	/	/	.
C[C@@H]1CN([C@H](C)CO)C(=O)c2cccc(NC(=O)NC3CCCCC3)c2O[C@@H]1CN(C)S(=O)(=O)c1cccs1	/	.	/	/	/	.
CCCC[C@H](CN[C@@H](CNC)[C@H](C)CC)NCCC12CCC(CC1)C2	94	57	.	?	.	.
O=c1[nH]c(NC2CCN(S(=O)(=O)c3ccccc3C(F)(F)F)CC2)nc2c1CCCC2	71	.	.	.	53	.
CCCNC(=O)[C@@H]1[C@@H](CO)[C@@H]2Cn3c(ccc(-c4ccccc4OC)c3=O)[C@@H]2N1S(C)(=O)=O	/	.	.	/	/	.
COc1ccc2sc3cccc(NCCN(C)C)c3c(=O)c2c1	/	.	.	.	/	.
C[C@@H]1CCCCO[C@H](CN(C)C(=O)Nc2ccc(C(F)(F)F)cc2)[C@@H](C)CN([C@H](C)CO)C(=O)c2cc(NS(=O)(=O)c3ccc(F)cc3)ccc2O1	/	.	.	/	/	.
CC(C)NC(=O)NCC[C@@H]1CC[C@H](NC(=O)CN(C)C)[C@H](CO)O1	/	.	.	/	/	.
O=C(O)c1cc2cc(Cl)ccc2[nH]1	.	.	.	.	.	.
Cc1cc([N+](=O)[O-])nn1Cc1ccc(C(=O)N/N=C/c2ccc(O)cc2O)cc1	.	/	63	.	.	.
C[C@@H]1CCCCO[C@@H](CN(C)C(=O)NC2CCCCC2)[C@H](C)CN([C@H](C)CO)C(=O)c2cc(NC(=O)Nc3ccc(F)cc3)ccc2O1	/	.	74	/	/	.
COc1cccc(/C=C2/Sc3ccc(C(=O)NCCN4CCCC4)cc3NC2=O)c1	85.0	.	.	.	.	.
O=[N+]([O-])c1cc(S(=O)(=O)C(F)(F)F)ccc1Sc1nc2ccccc2[nH]1	96	/	/	.	.	/
SMILES	TRPM1 prom inh	EWS-Fli inh	PAX8 inh HTS	Shn3 3UTR inh	EBV LMP1 NFkB	LGR2 antag
O=C(CSc1nc2[nH]c(=O)cc(O)c2s1)Nc1nncs1	.	.	.	.	.	.
COc1cccc2sc3cc(C#CC4(O)CCCCC4)ccc3c(=O)c12	.	.	.	.	.	98
Oc1ccc(Cc2ccccc2)c2cccnc12	/	.	87	.	/	.
COc1ncnc2c1ncn2CCCNCCCN1CCCC1=O	/	.	72	.	.	.
CCN(CC)C(=S)Sc1c(-c2ccccc2)c2cc(Cl)ccc2[nH]c1=O	.	/	/	87.0	.	/
CO[C@H]1CN(C)C(=O)c2ccc(NC(=O)c3ccc(F)cc3)cc2OC[C@@H](C)N(C(=O)CN(C)C)C[C@H]1C	/	.	/	/	/	.
CCN1/C(=C/c2sc(-c3ccccc3C)c[n+]2C)Sc2ccccc21	86	65	98	90	.	.
CC(O)c1nc2ccccc2n1C/C=C/c1ccccc1 (stereo unspecified)	.	/	/	.	.	/
Cc1ccc(S(=O)(=O)Nc2ccc3c(c2)C(=O)N([C@H](C)CO)C[C@H](C)[C@@H](CN(C)C(=O)Nc2ccccc2)O3)cc1	/	.	.	/	/	.
CNC[C@@H]1Oc2cc(C#Cc3ccccn3)ccc2S(=O)(=O)N([C@H](C)CO)C[C@H]1C	/	.	/	/	/	.
C/C=C/c1ccc2c(c1)O[C@H](CN(C)C(=O)Cc1cccnc1)[C@@H](C)CN([C@@H](C)CO)S2(=O)=O	/	.	.	/	/	.
O=C(C[n+]1cc(-c2ccccc2)n2c1CCCCC2)c1ccc(Br)cc1	.	.	.	.	.	.
COc1ccc(S(=O)(=O)N(C)C[C@H]2OCCCC[C@@H](C)Oc3ccc(NS(=O)(=O)c4cn(C)cn4)cc3C(=O)N([C@H](C)CO)C[C@@H]2C)cc1	/	/	.	/	/	.
C=CCn1c(=O)/c(=C/c2ccc(Cl)cc2)s/c1=C(\C#N)c1nnc2n1CCCCC2	.	.	.	.	71	.
CCOc1ccc(CCNC(=O)CCn2ccc3cc(S(=O)(=O)N4CCCC4)ccc32)cc1	.	.	.	.	72	.
Cc1ccc(C)c(C(=O)Cn2ncc(Cl)c(Cl)c2=O)c1	75	/	/	.	.	.
O=C(/C=C/c1cccc(F)c1)N1CCc2ccccc21	.	/	.	.	.	54
Cc1ccc(-c2cc(C(=O)N(C)Cc3cnn(C)c3C)c3cc(Br)ccc3n2)cc1	.	.	.	.	.	71
O=C(Cc1ccncc1)N[C@H]1CC[C@@H](CCn2cc(-c3ccccc3F)nn2)O[C@H]1CO	/	.	.	/	/	.
Cc1ccc2nsnc2c1NC(=O)Cc1ccc(Cl)cc1	.	.	.	.	.	.
C[C@]12CC[C@@H]3c4ccc(OS(=O)(=O)O)cc4CC[C@H]3[C@@H]1CCC2=O	.	.	.	.	65.8!	.
C[C@@H]1CN([C@@H](C)CO)C(=O)c2cc(NC(=O)Nc3ccc(C(F)(F)F)cc3)ccc2O[C@@H](C)CCCCO[C@H]1CN(C)S(=O)(=O)c1ccccc1	/	.	.	/	/	.
C[C@@H]1CCCCO[C@H](CN(C)C(=O)Nc2ccc(F)cc2)[C@H](C)CN([C@H](C)CO)C(=O)c2cc(NC(=O)CCC(F)(F)F)ccc2O1	/	.	.	/	/	.
CN(C)c1ccc(C(C[N+](=O)[O-])c2c(N)n(C)c(=O)n(C)c2=O)c(F)c1C#N (stereo unspecified)	.	.	.	.	.	.
O=C(Nc1ccccc1Cl)c1ccc(C(=O)Nc2ccccc2Cl)cc1	.	.	.	.	85	.
